The whole screen tested about 340,000 compounds, of which about 3,300 (0.97%) were called active. Shown is part of a subset that was picked to be rich in actives. A number with no mark means an inactive call.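 The calls were made as follows: active = inhibition above the mean over all tested compounds plus 3 SD (cut at about 30% in these data); inactive = the rest.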
These compounds were tested against Platelet-activating factor acetylhydrolase 2, cytoplasmic (Homo sapiens) (UniProt Q99487) (assay: PAFAH2 enzyme inhibitors, primary screen, biochemical, fluorescence polarization, human (AID 492956;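 also: inhibitors block probe labeling of enzyme so polarization drops; 0% = enzyme with DMSO and 100% = wells lacking PAFAH2 protein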)). Conditions: recombinant PAFAH2, FP-rhodamine activity probe, at 3.39 µM, active compounds read high.

| Compound | inhibition |
| --- | --- |
| Clc1ccccc1CSc1nnc(-c2ccco2)c(-c2ccco2)n1 | 62.2% (active) |
| O=C(COC(=O)c1ccccc1)c1ccc2c(c1)OCCO2 | 2.41% |
| CCCc1cc(=O)n2[nH]c(C)c(-c3ccc(Cl)cc3)c2n1 | 4.35% |
| O=C(COc1ccc(Cl)cc1)Nc1ccccc1CO | 0.9% |
| O=C(COC(=O)c1ccc(O)cc1O)NNC(=O)c1cccs1 | 6.29% |
| O=c1cccc(-c2ccc(Br)cc2)o1 | 1.7% |
| C=CCN(C(=O)c1cc(C)cc(C)c1)C1(C(=O)Nc2ccccc2)CCN(C(C)C)CC1 | -2.17% |
| O=C(NCCNc1ccc([N+](=O)[O-])cc1)c1cccc2c(Br)cccc12 | 2.72% |
| CCOc1ccc(NC(=O)C2CCN(C(=O)N3CCOc4ccccc43)CC2)cc1 | -3.71% |
| CCOC(=O)c1c(C)[nH]c2c1-c1ccccc1C(=O)C2=O | 53.9% (active) |
| Cn1cccc1C(=O)OCC(=O)c1ccc(Br)s1 | 40.2% (active) |
| COC(=O)c1onc(-c2c(OC)cc(OC)cc2OC)c1C(=O)OC | -0.23% |
| COc1cccc(NC(=O)[C@H](Cc2c[nH]c3ccccc23)NC(=O)[C@@H]2Cc3ccccc3CN2)c1 | 4.49% |
| Cc1onc(C(=O)NCc2ccc(F)cc2)c1[N+](=O)[O-] | -3.19% |
| O=C(Cc1ccc(S(=O)(=O)N2CCOCC2)s1)NCCOc1ccccc1F | 38.8% (active) |
| CN(C)S(=O)(=O)c1cccc(NC(=O)COc2ccc3ccccc3c2)c1 | -8.6% |
| COc1ccc(C(=O)NCC(=O)N/N=C/c2cccnc2)cc1 | -1.33% |
| COc1cc(/C=C/C(=O)OCC(=O)Nc2cccc(Oc3ccccc3)c2)ccc1O | 64.5% (active) |
| O=C(CSCc1c(Cl)cccc1Cl)NN1C(=O)c2ccccc2C1=O | 11.8% |
| O=C(COC(=O)c1ccncc1)Nc1ccc2c(c1)OCO2 | 1.78% |
| CCCCCN1CC(O)=C(c2ccccc2)C1=N | -3.01% |
| O=C1C=C(NS(=O)(=O)c2ccccc2)C(=O)c2ccccc21 | 5.32% |

| Compound | inhibition |
| --- | --- |
| COc1ccc(NS(=O)(=O)c2cc(NC(=O)C3CCCCC3)ccc2N2CCOCC2)cc1 | 0.82% |
| O=C(COC(=O)c1cccnc1Cl)NC(=O)NC1CCCCC1 | 0.86% |
| O=c1oc(/C=C/c2ccccc2)nc2ccccc12 | 76.7% (active) |
| CCC(C)NC(=O)C1CCCN(C(=O)NC2CCCCC2)C1 (stereo not drawn) | 10.5% |
| CC(C)CN(C(=O)CSc1ncnc2sccc12)C1CCS(=O)(=O)C1 (stereo not drawn) | -0.68% |
| COc1ccccc1CNC(=O)COC(=O)c1cccs1 | 60.2% (active) |
| COCCNC(=O)CN(Cc1ccco1)C(=O)CCC(=O)Nc1nccs1 | -1% |
| O=C(C1CCN(S(=O)(=O)Cc2ccccc2)CC1)N1CCCc2ccccc21 | -7.5% |
| CCCC(CCC(=O)OC)(C(=O)OCC)c1csc(N)n1 (stereo not drawn) | 3.59% |
| CC1(C)NC(=O)N(CC(=O)Nc2cc(C(F)(F)F)cc(C(F)(F)F)c2)C1=O | 2.33% |
| O=C(NCc1ccccc1Cl)c1csc2c1CCCCC2 | 3.83% |
| Cc1cccc(C(=O)Nc2ccc(C(=O)N/N=C/c3cccc(C)n3)cc2)c1 | -6.77% |
| Cc1ccc(-c2nc3c(cnn3-c3ccccc3)c(=O)o2)cc1 | 59.4% (active) |
| O=C(CNC(=O)c1ccco1)OCC(=O)c1ccccc1 | 4.2% |
| Cc1ccsc1C(=O)OCC(=O)NCCc1ccccc1 | 25.5% |
| Cc1ccn2c(=O)nc(SCC(=O)NCc3ccc(F)cc3)nc2c1 | 10.6% |
| C=CCOc1ccc(/C=C/C(=O)OCC(=O)NC2CCCCCC2)cc1 | 77% (active) |
| COCCN(CCOC)c1nc(N)c2c(N)nc3c(c2c1C#N)CC(=O)N3Cc1ccc(Cl)cc1 | 5.58% |
| O=C(O)C(c1ccccc1)N1C(=O)/C(=C\c2ccc(-c3cccc(Cl)c3)o2)SC1=S (stereo not drawn) | 40.3% (active) |
| Cc1ccsc1C(=O)OCC(=O)Nc1cccc(F)c1 | 90.7% (active) |
| CC1=C(C(=O)Nc2ccc(Cl)cc2)C(c2ccco2)NC(=O)N1 (stereo not drawn) | 0.63% |
| CC1CN(C(=O)c2ccc([N+](=O)[O-])s2)CC(C)O1 (stereo not drawn) | 5.08% |

| Compound | inhibition |
| --- | --- |
| CC(C)c1nnc(NC(=O)COC(=O)/C=C/c2ccc([N+](=O)[O-])cc2)s1 | -1.12% |
| COc1ccc(NC(=O)c2cccc(Cl)c2)c[n+]1[O-] | -0.76% |
| O=C(COC(=O)c1cc[n+]([O-])cc1)Nc1ccc(Cl)c(C(F)(F)F)c1 | -4.1% |
| CC(=O)N1c2ccc(S(=O)(=O)N3CCC(C(=O)N4CCN(c5ccccc5)CC4)CC3)cc2CC1C (stereo not drawn) | -4.15% |
| Cc1cc(C)cc(C(=O)NC(=S)Nc2ccc3[nH]c(=O)[nH]c3c2)c1 | -14% |
| O=C(COC(=O)c1ccc(F)cc1)NCCCc1ccccc1 | 21.2% |
| Cc1ccc(NC(=O)CN(C)S(=O)(=O)c2cnc[nH]2)cc1C | 4.95% |
| Cc1cc(OCC(=O)NCC(O)c2ccccc2)c2c(C)c(C)c(=O)oc2c1 (stereo not drawn) | 0.4% |
| Cc1ccc(-n2c(C)cc(C(=O)CN3C(=O)C(=O)N(C4CCCC4)C3=O)c2C)cc1 | 4.94% |
| CCC1C(C#N)=C(SC)NC2=C1C(=O)CC(C)(C)C2 (stereo not drawn) | -6.12% |
| CCOc1ccc(S(=O)(=O)N2CCC(C(=O)NCC(=O)Nc3cccc(Cl)c3C)CC2)cc1 | 8.28% |
| Cc1nc([N+](=O)[O-])nn1C12CC3CC(CC(Br)(C3)C1)C2 | 4.57% |
| O=C(COC(=O)c1ncc(Cl)c(Cl)c1Cl)NCc1cccs1 | -5.72% |
| COc1ccc(C(C[N+](=O)[O-])n2nc(C)cc2C)cc1 (stereo not drawn) | 1.81% |
| C=CCN1C2CCCC1CC(NC(=S)Nc1cccc(OC)c1)C2 (stereo not drawn) | 1.32% |
| Cc1cc(C)cc(C(=O)OCC(=O)NCCNC(=O)COC(=O)c2cc(C)cc(C)c2)c1 | 3.14% |
| CC(C)(C)c1ccc(/C=C2\Oc3c(ccc(O)c3CN3CCN(CCO)CC3)C2=O)cc1 | 82% (active) |
| CCC1OC(c2ccc([N+](=O)[O-])cc2)=Nc2ccccc21 (stereo not drawn) | 33.1% (active) |
| Cc1cc(NS(=O)(=O)c2ccc(NC(=S)NC(=O)c3ccc(F)cc3Cl)cc2)no1 | 3.92% |
| O=[N+]([O-])c1cccc(/C([O-])=C(/C(=S)Nc2ccccc2F)[n+]2ccccc2)c1 | -4.94% |
| CCc1nnc(SCc2cccc(F)c2)nc1CC | 0.34% |
| O=c1ccc2cc(S(=O)(=O)Nc3ccccc3F)ccc2o1 | 0.74% |

| Compound | inhibition |
| --- | --- |
| COc1ccc(S(=O)(=O)N2CCOCC2)cc1NC(=O)COc1ccccc1 | 6.32% |
| CCOC(=O)C1CCCN(C(=O)c2ccc(C)c(S(=O)(=O)N3CCCCC3)c2)C1 (stereo not drawn) | 3.86% |
| N=C1C(c2nc3ccccc3s2)=C(O)CN1NC(=O)c1ccc([N+](=O)[O-])cc1 | 8.9% |
| Cc1cc(NC(=O)COC(=O)c2ccc(F)c(S(=O)(=O)N3CCOCC3)c2)no1 | 8.91% |
| COc1cc2c(cc1O)C(SC)=NC(C)(C)C2 | 4.6% |
| COc1cc2c(C(=O)N3CCN(C)CC3)c(CSc3ccccc3)n(C)c2cc1Br | -5.01% |
| O=C(COC(=O)c1cccc(Cl)c1)NC(=O)NCc1ccccc1 | 1.23% |
| COc1ccc(S(=O)(=O)N2CCOCC2)cc1NC(=O)CC1CC2CCC1C2 (stereo not drawn) | 70.4% (active) |
| NC(=O)C1CCN(C(=O)c2ccc3c(=O)n(Cc4cccc(Br)c4)c(=S)[nH]c3c2)CC1 | 1.48% |
| CSc1ccc(S(=O)(=O)N2CCC(C(=O)NCc3ccncc3)CC2)cc1 | 0.67% |
| CC(C)(C)NC(=O)c1cccc(NC(=O)Cc2ccc(Br)cc2)c1 | -0.14% |
| COCCCNC(=O)c1c(F)c(F)c(F)c(F)c1F | -4.37% |
| N#Cc1ccc(N2Cc3ccccc3/C2=N/C(=O)Nc2ccc(Cl)cc2)cc1 | -0.92% |
| O=C(COC(=O)/C=C/c1ccc(OC(F)F)cc1)NC1CCCCC1 | 59.9% (active) |
| COc1cc2c(cc1NC(=O)COC(=O)/C=C/c1ccccc1)oc1ccccc12 | 1.23% |
| CCOC(=O)C1CCCN(Cc2nc(N)nc(Nc3ccc(C)cc3)n2)C1 (stereo not drawn) | 3.45% |
| CC(NC(=O)c1ccccc1)C(=O)OCC(=O)Nc1cccc(S(=O)(=O)N2CCCC2)c1 (stereo not drawn) | 7.86% |
| N#Cc1cccc(NC(=O)COC(=O)c2ccccc2C(=O)c2ccc(Cl)c([N+](=O)[O-])c2)c1 | 58.9% (active) |
| O=C(COC(=O)/C(=C/c1cccs1)c1cccs1)NCc1ccccc1Cl | 9.84% |
| CC(=O)Nc1ccc(NC(=O)COC(=O)C2CCC(C(C)(C)C)CC2)cc1 (stereo not drawn) | 2.02% |
| O=C(O)c1ccc(NS(=O)(=O)c2ccc3c(c2)C(=O)c2cc(S(=O)(=O)Nc4ccc(C(=O)O)cc4)ccc2-3)cc1 | 4.82% |
| O=C(COC(=O)c1cccs1)NCc1cccs1 | 44.2% (active) |

From PubChem BioAssay AID492956 (The Scripps Research Institute Molecular Screening Center, 2010)
